Reference: PubChem BioAssay (NCI)
This is part of a sample that, as a whole, favours compounds with a hit. Of some 83,000 tested, about 20% had one in any assay.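 Testing used 96-well plates and a 48-hour single-concentration exposure. Example: -40 means 40% of the starting cells died.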 A number with no mark means an inactive call. Activity calls are given as the source filed them. How the source made its calls: active means growth percent below 10; inactive means the rest.

The compounds below were run on NCI-H23 lung (assay: NCI-60 one-dose screen, 48 h (100 = growth as untreated, 0 = no growth, -100 = all killed)). Settings: 10 µM unless noted.

| SMILES | growth |
| --- | --- |
| C#CCOC(=O)C(N)CSSCC(N)C(=O)O (stereo not given) | 103% |
| Nc1nc(=O)n([C@H]2CC=C(CO)O2)cc1F | 98.5% |
| O=C(Nc1cccc(Cl)c1)Oc1c(Cl)c(Cl)c(Cl)c(Cl)c1Cl | 88.1% |
| COc1ccccc1/C=C/C1=C(C)CCC(c2ccccc2OC)C1C (stereo not given) | 26.8% |
| Cc1nc2ccccc2c(/C=C/c2ccc(Br)cc2)c1C(=O)/C=C/c1ccccc1 | 8.31% (active) |
| Cc1c2ccncc2c(C)c2c1c1ccccc1n2CCCCCC(=O)O | 84.7% |
| Cn1cc(-c2csc(-c3cn(C)c4ccc(F)cc34)n2)c2cnccc21 | 75.7% |
| O=C(Nc1ccccc1CNc1nc(Nc2ccc(OCCN3CCCC3)cc2)ncc1Cl)NC1CCCCC1 | 87.2% |
| NC(=O)[C@@H]1Cc2ccccc2CN1C(=O)c1ccc2c(c1)Cc1ccccc1-2 | 89.4% |
| O=C(Nc1ccccc1C(F)(F)F)C1=NCCCCN1 | 98.5% |
| C/C(=C(\c1ccc(OCCCN(C)C)cc1)c1ccc(OC(=O)Cc2ccccc2)cc1)c1ccc(Cl)cc1 | 84.6% |
| COc1cc(C)cc(-c2c(-c3cc(N4CC(O)C4)nc(-c4cccnc4)n3)cnn2C)c1 | 77.9% |
| Cn1cc(-c2ccc3occ(-c4cccc(-c5ccncc5)c4)c3n2)cn1 | 19.5% |
| O=C1CCc2c(sc3[nH]c(=S)n(-c4cc(C(F)(F)F)cc(C(F)(F)F)c4)c(=O)c23)C1 | -10.7% (active) |
| COC1CC(O)C2=C(CC3C(/C(C)=C\CC=C(C)C)CCC3(C)O2)C1=O (stereo not given) | 97.9% |
| COc1ccc(S(=O)(=O)N(C)c2oc(-c3ccc(Cl)cc3)nc2C#N)cc1 | 79.7% |
| O=C(CSc1nnc(-c2ccc(Cl)c(Cl)c2)n1-c1ccccc1)Nc1ccc(C(=O)/C=C/c2ccc(Cl)cc2)cc1 | 95.4% |
| Cc1ccc(C(F)(F)F)cc1N1CCN(C(=O)[C@H]2C[C@H]2c2ccc(C(F)(F)F)nc2)CC1 | 95.5% |
| COc1ccc(S(=O)(=O)NC2c3ccccc3CC2O)cc1OC (stereo not given) | 103% |
| CN1CCN(Cc2ccc(NC(=O)c3cncc(C#Cc4c(N)ncc5cc(F)ccc45)c3)cc2C(F)(F)F)CC1 | -39.5% (active) |

| SMILES | growth |
| --- | --- |
| COc1ccccc1NC(=O)n1c(=O)cc(C)c2ccc(O)cc21 | 102% |
| CCCCCC(C)(O)C(C(=O)O)c1ccccc1 (stereo not given) | 107% |
| C=C(C)[C@@H]1CC[C@]2(C(=O)NC(C)=O)CC[C@]3(C)[C@H](CC[C@@H]4[C@@]5(C)CCCNC(C)(C)[C@@H]5CC[C@]43C)[C@@H]12 | 59.7% |
| Nc1nc(N)c2c(n1)NC(c1cccc(Nc3ccnc4cc(C(F)(F)F)ccc34)c1)CC(c1ccc(Cl)cc1)=N2 (stereo not given) | 64.7% |
| COc1cccc(-c2cc(-c3ccc(Nc4nc(Nc5ccc(Cl)cc5)nc(Nc5ccc(Cl)cc5)n4)cc3)nc(N)c2C#N)c1 | 37.9% |
| Cc1cc(=O)oc2cc(Oc3nc(-c4ccccc4)cn4c(-c5ccccc5)cnc34)ccc12 | 62.4% |
| COc1cc(OC)cc(C(=O)Nc2cnc(Nc3ccc(N4CCOCC4)nc3)nc2Oc2ccc(C(F)(F)F)cc2)c1 | 82% |
| COc1ccc(Cn2cc3c(c2)-c2oncc2CC3)cc1 | 79.8% |
| CN1CCN(Cn2nc(-c3cc(Cl)cc(Cl)c3Cl)oc2=S)CC1 | 90% |
| CC(C)(C)CC(C)(C)Nc1c(-c2c(O)c3ccccc3oc2=O)nc2sccn12 | 97.9% |
| O=C(O)CCCN1C(=O)CSC1=S | 104% |
| CC1(C)CC(=O)C2=C(C1)OC(C(=O)c1ccccc1)C2c1cccc(Oc2ccccc2)c1 (stereo not given) | 48.5% |
| O=C(OCc1ccc2c(Br)cc(Br)c(O)c2n1)N1CCN(C(=O)c2cc3ccccc3[nH]2)CC1 | 39.4% |
| COc1cc(-c2ccc(-c3ccc(C(=N)N)s3)s2)cc(OC)c1OC | 71.5% |
| C(CCCSC1=NCCN1)CCSC1=NCCN1 | 94.8% |
| COc1ccc(NC(=O)c2sc3nc(C)c(C(=O)c4ccccc4)cc3c2N)cc1 | 96.1% |
| CNc1nc2ncc(-c3c(C)noc3C)cc2n1Cc1ccccc1 | 55.5% |
| COC(=O)[C@H](C)NC(=O)c1ccc(NC(=O)c2[nH]c(C)c(Cl)c2Cl)c(OCCN)c1 | 106% |
| Cc1[nH]c(C(=O)Nc2ccc(C(N)=O)cc2OC(C)C)c(Cl)c1Cl | 97.6% |
| COc1cc(/C=N/NC(=O)c2ccc3nc(-c4ccc(Cl)cc4)[nH]c3c2)cc(OC)c1OC | 53.7% |

What follows are compounds tested on NCI-H226 lung in the same assay as above. Settings: 10 µM unless noted.

| SMILES | growth |
| --- | --- |
| C#CCOC(=O)C(N)CSSCC(N)C(=O)O (stereo not given) | 112% |
| Nc1nc(=O)n([C@H]2CC=C(CO)O2)cc1F | 99.6% |
| O=C(Nc1cccc(Cl)c1)Oc1c(Cl)c(Cl)c(Cl)c(Cl)c1Cl | 83.8% |
| COc1ccccc1/C=C/C1=C(C)CCC(c2ccccc2OC)C1C (stereo not given) | 45.8% |
| Cc1nc2ccccc2c(/C=C/c2ccc(Br)cc2)c1C(=O)/C=C/c1ccccc1 | 25.1% |
| Cc1c2ccncc2c(C)c2c1c1ccccc1n2CCCCCC(=O)O | 75.6% |
| Cn1cc(-c2csc(-c3cn(C)c4ccc(F)cc34)n2)c2cnccc21 | 68.5% |
| O=C(Nc1ccccc1CNc1nc(Nc2ccc(OCCN3CCCC3)cc2)ncc1Cl)NC1CCCCC1 | 97% |
| NC(=O)[C@@H]1Cc2ccccc2CN1C(=O)c1ccc2c(c1)Cc1ccccc1-2 | 83.2% |
| O=C(Nc1ccccc1C(F)(F)F)C1=NCCCCN1 | 96.1% |
| C/C(=C(\c1ccc(OCCCN(C)C)cc1)c1ccc(OC(=O)Cc2ccccc2)cc1)c1ccc(Cl)cc1 | 100% |
| COc1cc(C)cc(-c2c(-c3cc(N4CC(O)C4)nc(-c4cccnc4)n3)cnn2C)c1 | 91.5% |
| Cn1cc(-c2ccc3occ(-c4cccc(-c5ccncc5)c4)c3n2)cn1 | 33.6% |
| O=C1CCc2c(sc3[nH]c(=S)n(-c4cc(C(F)(F)F)cc(C(F)(F)F)c4)c(=O)c23)C1 | -19% (active) |
| COC1CC(O)C2=C(CC3C(/C(C)=C\CC=C(C)C)CCC3(C)O2)C1=O (stereo not given) | 101% |
| COc1ccc(S(=O)(=O)N(C)c2oc(-c3ccc(Cl)cc3)nc2C#N)cc1 | 94.9% |
| O=C(CSc1nnc(-c2ccc(Cl)c(Cl)c2)n1-c1ccccc1)Nc1ccc(C(=O)/C=C/c2ccc(Cl)cc2)cc1 | 89.1% |
| Cc1ccc(C(F)(F)F)cc1N1CCN(C(=O)[C@H]2C[C@H]2c2ccc(C(F)(F)F)nc2)CC1 | 84.3% |
| COc1ccc(S(=O)(=O)NC2c3ccccc3CC2O)cc1OC (stereo not given) | 102% |
| CN1CCN(Cc2ccc(NC(=O)c3cncc(C#Cc4c(N)ncc5cc(F)ccc45)c3)cc2C(F)(F)F)CC1 | 22.2% |

| SMILES | growth |
| --- | --- |
| COc1ccccc1NC(=O)n1c(=O)cc(C)c2ccc(O)cc21 | 93.5% |
| CCCCCC(C)(O)C(C(=O)O)c1ccccc1 (stereo not given) | 104% |
| C=C(C)[C@@H]1CC[C@]2(C(=O)NC(C)=O)CC[C@]3(C)[C@H](CC[C@@H]4[C@@]5(C)CCCNC(C)(C)[C@@H]5CC[C@]43C)[C@@H]12 | 83.6% |
| Nc1nc(N)c2c(n1)NC(c1cccc(Nc3ccnc4cc(C(F)(F)F)ccc34)c1)CC(c1ccc(Cl)cc1)=N2 (stereo not given) | 82.7% |
| COc1cccc(-c2cc(-c3ccc(Nc4nc(Nc5ccc(Cl)cc5)nc(Nc5ccc(Cl)cc5)n4)cc3)nc(N)c2C#N)c1 | 10.5% |
| Cc1cc(=O)oc2cc(Oc3nc(-c4ccccc4)cn4c(-c5ccccc5)cnc34)ccc12 | 44.6% |
| COc1cc(OC)cc(C(=O)Nc2cnc(Nc3ccc(N4CCOCC4)nc3)nc2Oc2ccc(C(F)(F)F)cc2)c1 | 39.9% |
| COc1ccc(Cn2cc3c(c2)-c2oncc2CC3)cc1 | 86.9% |
| CN1CCN(Cn2nc(-c3cc(Cl)cc(Cl)c3Cl)oc2=S)CC1 | 96% |
| CC(C)(C)CC(C)(C)Nc1c(-c2c(O)c3ccccc3oc2=O)nc2sccn12 | 88.9% |
| O=C(O)CCCN1C(=O)CSC1=S | 111% |
| CC1(C)CC(=O)C2=C(C1)OC(C(=O)c1ccccc1)C2c1cccc(Oc2ccccc2)c1 (stereo not given) | 53.3% |
| O=C(OCc1ccc2c(Br)cc(Br)c(O)c2n1)N1CCN(C(=O)c2cc3ccccc3[nH]2)CC1 | 39.5% |
| COc1cc(-c2ccc(-c3ccc(C(=N)N)s3)s2)cc(OC)c1OC | 89.4% |
| C(CCCSC1=NCCN1)CCSC1=NCCN1 | 107% |
| COc1ccc(NC(=O)c2sc3nc(C)c(C(=O)c4ccccc4)cc3c2N)cc1 | 97.2% |
| CNc1nc2ncc(-c3c(C)noc3C)cc2n1Cc1ccccc1 | 56.6% |
| COC(=O)[C@H](C)NC(=O)c1ccc(NC(=O)c2[nH]c(C)c(Cl)c2Cl)c(OCCN)c1 | 112% |
| Cc1[nH]c(C(=O)Nc2ccc(C(N)=O)cc2OC(C)C)c(Cl)c1Cl | 107% |
| COc1cc(/C=N/NC(=O)c2ccc3nc(-c4ccc(Cl)cc4)[nH]c3c2)cc(OC)c1OC | 76% |
